Residues, ends and D or L forms follow the SMILES beside them. *: point of attachment. CH2Cl = ClC*
Tests used:
Conditions in all cases: Compound concentration 20.0 uM
[1] = target: Tyrosine-protein kinase ABL1 (Homo sapiens) (UniProt P00519)
[2] = target: Bromodomain-containing protein 4 (Homo sapiens) (UniProt O60885)
[3] = target: Cyclin-dependent kinase 2 (Homo sapiens) (UniProt P24941)
[4] = target: Casein kinase I isoform delta (Homo sapiens) (UniProt P48730)
[5] = target: Glycogen synthase kinase-3 beta (Homo sapiens) (UniProt P49841)
[6] = target: Mitogen-activated protein kinase 1 (Homo sapiens) (UniProt P28482)
[7] = target: T1, Aurora kinase A (Homo sapiens) (UniProt O14965)
T1 sequence (whole entry): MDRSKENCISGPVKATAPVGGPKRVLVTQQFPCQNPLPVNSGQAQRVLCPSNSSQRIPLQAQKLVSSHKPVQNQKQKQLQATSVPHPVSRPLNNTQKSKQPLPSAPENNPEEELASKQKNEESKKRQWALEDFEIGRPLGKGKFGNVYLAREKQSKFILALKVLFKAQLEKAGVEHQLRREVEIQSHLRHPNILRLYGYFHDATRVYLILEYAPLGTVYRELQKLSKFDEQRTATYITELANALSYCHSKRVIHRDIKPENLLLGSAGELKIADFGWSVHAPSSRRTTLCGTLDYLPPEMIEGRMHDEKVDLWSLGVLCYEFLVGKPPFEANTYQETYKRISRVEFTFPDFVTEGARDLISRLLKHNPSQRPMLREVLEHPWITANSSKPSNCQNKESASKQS

[8] = target: T2, Transcription intermediary factor 1-alpha (Homo sapiens) (UniProt O15164)
T2 sequence (whole entry): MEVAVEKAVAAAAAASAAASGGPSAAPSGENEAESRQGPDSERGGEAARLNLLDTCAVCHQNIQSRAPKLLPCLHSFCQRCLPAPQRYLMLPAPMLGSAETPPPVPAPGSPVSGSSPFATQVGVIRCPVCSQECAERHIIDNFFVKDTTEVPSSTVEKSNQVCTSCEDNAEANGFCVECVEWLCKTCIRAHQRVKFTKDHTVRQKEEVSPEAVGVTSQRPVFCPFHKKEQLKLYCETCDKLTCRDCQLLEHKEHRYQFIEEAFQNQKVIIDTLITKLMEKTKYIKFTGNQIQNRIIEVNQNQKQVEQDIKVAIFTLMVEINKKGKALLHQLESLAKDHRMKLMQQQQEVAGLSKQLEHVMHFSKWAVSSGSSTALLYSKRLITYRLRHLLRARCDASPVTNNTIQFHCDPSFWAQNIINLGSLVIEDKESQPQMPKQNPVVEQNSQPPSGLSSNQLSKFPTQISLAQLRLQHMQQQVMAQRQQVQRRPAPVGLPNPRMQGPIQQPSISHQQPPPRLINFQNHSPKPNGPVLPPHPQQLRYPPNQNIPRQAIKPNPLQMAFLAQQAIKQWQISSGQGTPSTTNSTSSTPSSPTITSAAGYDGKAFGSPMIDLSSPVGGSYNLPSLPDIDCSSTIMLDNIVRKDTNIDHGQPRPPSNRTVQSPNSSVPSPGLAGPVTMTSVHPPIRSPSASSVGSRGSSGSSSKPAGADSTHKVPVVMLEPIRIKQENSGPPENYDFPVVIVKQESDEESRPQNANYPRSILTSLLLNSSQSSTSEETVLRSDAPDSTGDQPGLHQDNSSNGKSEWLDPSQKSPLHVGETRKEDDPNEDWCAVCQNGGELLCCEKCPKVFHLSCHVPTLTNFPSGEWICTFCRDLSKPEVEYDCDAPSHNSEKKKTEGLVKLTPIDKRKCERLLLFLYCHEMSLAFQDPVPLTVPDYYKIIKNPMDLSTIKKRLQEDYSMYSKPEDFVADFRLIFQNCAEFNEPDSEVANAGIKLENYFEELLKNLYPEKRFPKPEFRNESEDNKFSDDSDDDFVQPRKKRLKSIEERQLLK

Mitogen-activated protein kinase 1 (Homo sapiens), sequence (P28482 whole entry): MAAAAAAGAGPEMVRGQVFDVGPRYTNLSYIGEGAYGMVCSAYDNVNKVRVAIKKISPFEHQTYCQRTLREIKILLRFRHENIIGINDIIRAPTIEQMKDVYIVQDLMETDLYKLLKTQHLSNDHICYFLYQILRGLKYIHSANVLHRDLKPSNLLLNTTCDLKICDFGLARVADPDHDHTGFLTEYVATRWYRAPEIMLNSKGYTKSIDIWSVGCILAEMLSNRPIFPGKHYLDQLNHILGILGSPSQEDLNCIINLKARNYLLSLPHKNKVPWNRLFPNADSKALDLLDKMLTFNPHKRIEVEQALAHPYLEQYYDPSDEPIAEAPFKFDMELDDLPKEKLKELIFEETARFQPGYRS
Glycogen synthase kinase-3 beta (Homo sapiens), sequence (P49841 whole entry, looked up): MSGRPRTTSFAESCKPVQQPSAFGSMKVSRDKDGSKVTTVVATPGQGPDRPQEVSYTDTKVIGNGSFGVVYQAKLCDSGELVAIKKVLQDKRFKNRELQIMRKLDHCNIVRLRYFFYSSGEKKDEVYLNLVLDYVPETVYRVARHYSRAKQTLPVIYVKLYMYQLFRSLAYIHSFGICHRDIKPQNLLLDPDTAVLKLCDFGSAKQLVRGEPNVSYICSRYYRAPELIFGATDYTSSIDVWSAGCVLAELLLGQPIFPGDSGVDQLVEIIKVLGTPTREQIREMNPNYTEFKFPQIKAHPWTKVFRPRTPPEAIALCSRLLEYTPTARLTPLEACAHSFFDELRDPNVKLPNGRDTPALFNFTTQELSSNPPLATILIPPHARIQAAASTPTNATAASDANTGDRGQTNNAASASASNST
Casein kinase I isoform delta (Homo sapiens), sequence (P48730 whole entry, looked up, canonical isoform): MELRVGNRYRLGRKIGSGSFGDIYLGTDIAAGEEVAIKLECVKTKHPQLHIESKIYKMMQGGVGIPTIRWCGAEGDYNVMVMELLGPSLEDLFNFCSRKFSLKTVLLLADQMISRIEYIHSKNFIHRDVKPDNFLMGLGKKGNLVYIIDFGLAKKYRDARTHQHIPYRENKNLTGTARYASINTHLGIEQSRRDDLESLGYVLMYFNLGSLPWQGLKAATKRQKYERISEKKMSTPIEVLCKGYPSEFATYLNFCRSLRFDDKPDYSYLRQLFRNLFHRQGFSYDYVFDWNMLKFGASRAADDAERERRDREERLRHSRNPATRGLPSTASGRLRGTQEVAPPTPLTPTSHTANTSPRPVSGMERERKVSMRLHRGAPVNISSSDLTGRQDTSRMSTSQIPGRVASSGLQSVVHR
Tyrosine-protein kinase ABL1 (Homo sapiens), sequence (P00519 whole entry): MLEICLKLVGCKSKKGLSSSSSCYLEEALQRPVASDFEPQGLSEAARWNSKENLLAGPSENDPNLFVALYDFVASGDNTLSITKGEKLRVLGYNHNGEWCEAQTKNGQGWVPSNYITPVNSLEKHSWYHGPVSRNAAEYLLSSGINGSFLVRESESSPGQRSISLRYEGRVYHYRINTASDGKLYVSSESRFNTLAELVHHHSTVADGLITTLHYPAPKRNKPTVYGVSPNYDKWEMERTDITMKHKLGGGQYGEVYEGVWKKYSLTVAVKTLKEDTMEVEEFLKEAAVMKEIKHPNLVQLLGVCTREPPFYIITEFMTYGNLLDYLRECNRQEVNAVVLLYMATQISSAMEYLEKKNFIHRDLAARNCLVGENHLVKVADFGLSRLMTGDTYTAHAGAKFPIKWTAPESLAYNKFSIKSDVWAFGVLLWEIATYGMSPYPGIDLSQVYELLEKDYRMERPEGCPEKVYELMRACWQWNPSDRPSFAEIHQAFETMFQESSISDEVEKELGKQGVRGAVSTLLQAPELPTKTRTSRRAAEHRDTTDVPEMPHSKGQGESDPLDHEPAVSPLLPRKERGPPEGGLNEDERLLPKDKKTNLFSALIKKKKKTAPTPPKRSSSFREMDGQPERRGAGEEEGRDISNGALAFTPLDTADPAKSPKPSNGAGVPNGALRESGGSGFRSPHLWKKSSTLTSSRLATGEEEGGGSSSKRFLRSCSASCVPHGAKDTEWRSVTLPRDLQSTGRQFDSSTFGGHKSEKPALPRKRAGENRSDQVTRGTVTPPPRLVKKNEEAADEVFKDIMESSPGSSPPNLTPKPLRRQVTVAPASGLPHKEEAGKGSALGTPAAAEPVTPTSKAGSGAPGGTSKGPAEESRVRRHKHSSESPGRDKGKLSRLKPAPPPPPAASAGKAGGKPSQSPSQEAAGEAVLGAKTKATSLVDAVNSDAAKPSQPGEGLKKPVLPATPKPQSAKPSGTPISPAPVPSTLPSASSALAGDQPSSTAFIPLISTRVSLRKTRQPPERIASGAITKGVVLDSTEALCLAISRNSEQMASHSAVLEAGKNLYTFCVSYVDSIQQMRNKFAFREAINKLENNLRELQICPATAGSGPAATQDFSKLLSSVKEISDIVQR

Row | SMILES | ΔTm [1] [°C] | ΔTm [2] [°C] | ΔTm [3] [°C] | ΔTm [4] [°C] | ΔTm [5] [°C] | ΔTm [6] [°C] | ΔTm [7] [°C] | ΔTm [8] [°C]
1 | Cn1ncnc1[C@H]1C2=c3c(cc(F)cc3=N[C@@H]1c1ccc(F)cc1)C(=O)NN2 | 0.89 | 0.71 | 0.22 | -0.5 | 0.19 | 0.14 | -1.59 | 0.57
2 | COc1cc2c(NC3CCN(CC4CCCCC4)CC3)nc(N3CCCN(C(C)C)CC3)nc2cc1OCCCN1CCCCC1 | 0.33 | -0.97 | 0.51 | 0.17 | -0.33 | -0.16 | -0.14 | -0.74
3 | CS(=O)(=O)N1CCN(C(=O)c2cnc3ccc(F)cc3c2-c2ccc(C3(C#N)CC3)cc2)CC1 | 0.07 | 1.15 | 0.13 | 0.11 | 3.18 | 0.08 | -1.44 | 0.3
4 | Cc1[nH]c2c(N3CCCCC3)c(-c3ccccc3)nn2c(=O)c1-c1ccc(O)cc1 | -0.07 | 0.61 | 0.64 | -0.07 | -1.39 | 0.65 | -0.41 | -0.15
5 | CCCCCCNC(=O)n1cc(Cl)c(=O)n(C(=O)OCC(C)C)c1=O | 0.44 | -0.35 | 0.16 | -0.34 | -0.76 | -0.05 | -0.58 | 0.93
6 | CCCCCCNC(=O)n1cc(F)c(=O)[nH]c1=O | 0.09 | -1.76 | -0.24 | -0.3 | -0.82 | 0.03 | -1.98 | 0.05
7 | CCCN(CCC)c1ccc(C=O)cc1Br | 0.01 | -2.88 | -0.15 | -0.24 | -0.05 | 0.17 | -2.25 | -0.42
8 | Cc1cc(N2C[C@@H](C)N[C@@H](C)C2)ncc1-c1ccc(-c2nc3c(ccn3C)c(=O)[nH]2)cc1 | 1.3 | -0.52 | 0.78 | 0.59 | 0.66 | 0.08 | -1.4 | 0.61
9 | COc1ccc(N2CCN(C(=O)c3cc4c(s3)-c3ccccc3S(=O)(=O)C4)CC2)cc1 | 0.15 | -2.04 | 0.12 | -0.01 | -0.71 | 0.36 | -1.67 | 0.69
10 | Nc1cccc(Nc2ncc(-c3ccc(Cl)cc3)o2)c1 | 9.33 | 0.39 | 9.01 | 0.43 | 7.51 | 0.54 | 6.87 | -0.45
11 | C=CCn1c(N[C@@H]2C[C@H](c3ccc(OCc4ccccc4)cc3)CN(C)C2)nc2cc[nH]c2c1=O | 0.69 | 0.73 | -0.03 | -0.36 | -0.88 | 0.13 | -1.6 | 0.04
12 | CS(=O)(=O)c1ccc(-c2cnc(NCc3ccco3)n3cnnc23)cc1 | 0.92 | -0.86 | 0.28 | 0.44 | -2.03 | 0.02 | 0.67 | -1.77
13 | Nc1ncnc2c1ncn2[C@@H]1O[C@H](C(=O)N2CCN(CC(=O)Nc3cccc4c3CNC4=O)CC2)[C@@H](O)[C@H]1O | 0.45 | -1.31 | -0.11 | 0.22 | -0.59 | 0.31 | -1.04 | -0.61
14 | Cc1nc(F)ccc1-c1cc(Cn2ccn(C)c2=N)cc(C(=O)NCc2ccc(Cl)c(Cl)c2)c1 | 0.39 | -2.09 | -0.77 | 0.13 | -0.9 | -0.24 | -0.34 | -1.96
15 | CC(=O)O[C@]1(C(C)=O)CC[C@H]2[C@@H]3C=C(Cl)C4=CC(=O)[C@@H]5C[C@@H]5[C@]4(C)[C@H]3CC[C@@]21C | 0.36 | -1.71 | 0.15 | 0.16 | -0.72 | -0.22 | -1.49 | -1.08
16 | CC(=O)N1CCc2c(c(N3CCCc4cc(-c5cnn(C)c5)c(C(F)F)cc43)nn2C2CCOCC2)C1 | 0.45 | 0.99 | -0.16 | 0.23 | -0.52 | -0.44 | -1.07 | -1.11
17 | CCc1oc2ccccc2c1C(=O)c1cc(Br)c(O)c(Br)c1 | 0.11 | -6.7 | -2.31 | -9.78 | 0 | -2.33 | 0.35 | 0
18 | CCN(CCN(C)C)C(=O)CNCc1cc(C(N)=O)ccn1 | 0.33 | -1.29 | 0.23 | -0.08 | 0.25 | -0.01 | -1.34 | -0.57
19 | Cc1noc(C)c1-c1cc(Cl)c(Nc2ccccc2C(=O)O)c(Cl)c1 | 0.49 | 2.54 | -0.13 | -0.64 | -0.39 | 0.1 | -2.08 | -1.42
20 | COc1ccc(-c2ccc3c(c2)COC3=O)n2nc(C3(C(=O)OCC(C)C)CC3)nc12 | 0.4 | 2.58 | 0.54 | 0.04 | -0.38 | 1.36 | -1.67 | 0.5
21 | Cc1nc(-c2cnc(NC(C)C)n(C)c2=O)ccc1Oc1ccnc(-c2cnn(C)c2)c1 | 13.3 | -1.75 | 0.63 | 0.37 | -0.22 | -0.25 | 0.8 | -1.36

Row | SMILES | ΔTm [1] [°C] | ΔTm [2] [°C] | ΔTm [3] [°C] | ΔTm [4] [°C] | ΔTm [5] [°C] | ΔTm [6] [°C] | ΔTm [7] [°C] | ΔTm [8] [°C]
22 | N[C@@H](CC(=O)N1CCN(C(c2ccc(F)cc2)c2ccc(F)cc2)CC1)C(=O)N1Cc2ccccc2C1 | -0.03 | 0.11 | -3.61 | -0.26 | 0 | 0 | 0 | -6.21
23 | COc1ccc([C@@H]2CNC(=O)C2)cc1OC1CCCC1 | 0.51 | -3.17 | 0.13 | -0.19 | -0.23 | 0.08 | -2.43 | 0.65
24 | O=c1[nH][nH]c(=O)c2cc(OCC3CCCCC3)ccc12 | 2.06 | -1.15 | 1.01 | -0.01 | 2.16 | 0.61 | -0.19 | 1.88
25 | COc1ccccc1C(=O)Nc1cc2c(cc1N1CCNC[C@H]1C)n(C)c(=O)n2C | 0.51 | 1.74 | 0.17 | 0.91 | 0.41 | 0.25 | -0.29 | 0.27
26 | CC(=O)N[C@@H](Cc1ccccc1)C(=O)N[C@@H](CC(C)C)C(=O)N[C@H](C(=O)N[C@@H](CC(=O)O)C(=O)CCl)[C@@H](C)O (Ac-FLTD-CH2Cl) | 0.28 | -2.88 | 0.03 | 0.15 | -0.18 | -0.16 | -0.89 | -0.91
27 | CN(C)Cc1ccc(-c2nc3cccc4c3n2CCNC4=O)cc1 | 0.45 | 0.14 | 0.42 | -0.01 | 1.99 | 0.01 | -0.64 | 0.79
28 | NC(=O)[C@H]1CCCCc2c1[nH]c1ccc(Cl)cc21 | 1.15 | -1.22 | 0.22 | 0.38 | 0.6 | -0.5 | 1.7 | 0.16
29 | CC(=O)Nc1ccc(C(=O)Nc2ccc(F)cc2N)cc1 | 2.43 | -2.84 | -0.66 | 0.17 | -3.79 | -0.66 | -2.46 | -0.15
30 | CC(C)CCn1c(CN2CCN(C(=O)C3CC3)CC2)nc2c1c(=O)n(C)c(=O)n2C | 0.68 | -2.93 | 0.17 | -0.39 | -0.45 | 0.11 | -2.45 | 0.08
31 | CCOc1ccc2nc(-c3cccc(OCC(=O)NC(C)C)c3)nc(Nc3ccc(-c4cn[nH]c4)cc3)c2c1 | 0.09 | -0.68 | 0.3 | -1.4 | -0.35 | -2.16 | 0 | 0
32 | COc1ccc(OC)c(-c2nnc3n2N=C(c2ccc(OC)c(OC)c2)CS3)c1 | 0.21 | 2.23 | -0.04 | -0.07 | -1.12 | 0.55 | -1.28 | 1.86
33 | Cc1ncccc1-c1cnc(NCc2c(F)ccc3c2CCO3)n2cnnc12 | 0.04 | -1.73 | 0.42 | 0.15 | -0.06 | 0.37 | -0.39 | -1.52
34 | CCNC(=O)c1noc(-c2cc(C(C)C)c(O)cc2O)c1-c1ccc(CN2CCOCC2)cc1 | 0.97 | -0.86 | 0.79 | 0.41 | 0.48 | -0.06 | 0.68 | 0.38
35 | CCCCCCCCCCCCCC(=S)NCCCC[C@H](NC(=O)OCc1ccccc1)C(=O)Nc1ccccc1 | 0.75 | 2.49 | 1.43 | 0.13 | 0.6 | 0.45 | -2.19 | 1.92
36 | O=C(CNC(=O)[C@H](COP(=O)(O)O)NC(=O)CCc1c[nH]c2ccccc12)NCCCCc1ccccc1 | 0.34 | -3.51 | 0.72 | -0.09 | -0.2 | 0.17 | -1.56 | 0.45
37 | N#C[C@@H]1CCCN1C(=O)[C@@H]1CCCN1C(=O)CCCc1ccccc1 | 0.07 | -2.61 | 0.09 | 0.05 | -0.27 | 0.11 | -1.43 | -0.5
38 | OC[C@H]1O[C@@H](c2ccc(Cl)c(Cc3ccc(OCCOC4CC4)cc3)c2)[C@H](O)[C@@H](O)[C@@H]1O | 0.7 | -2.67 | 0.19 | -1.19 | -0.38 | 0.15 | -2.84 | 0.19
39 | C[C@@H]1OC(=O)NN=C1c1ccc(-c2ccc(F)cc2)c(C(F)(F)F)c1 | -1.46 | -3.44 | -0.76 | -0.33 | -7.28 | -0.02 | -7.3 | -0.48
40 | O=C1c2ccccc2C(=O)c2oc(-c3cccnc3)nc21 | 0.81 | -2.99 | 0.36 | -0.59 | 0.34 | 0.32 | -2.61 | -0.87
41 | Cc1ncsc1-c1ccc([C@H](C)NC(=O)[C@@H]2C[C@@H](O)CN2C(=O)[C@@H](NC(=O)CNC(=O)c2ccc(F)c(-c3ccc(N4C[C@@H](C)N(C)[C@@H](C)C4)c(NC(=O)c4c[nH]c(=O)cc4C(F)(F)F)c3)c2)C(C)(C)C)cc1 | -0.64 | -6.28 | -0.94 | 0.81 | -3.51 | -15.7 | -5.35 | 1.29
